Assay results from PubChem BioAssay (Tox21).
Values joined by “and” are separate entries in the source; they are usually repeats but may differ in a detail not shown here. Identical values can stand only once. Results filed as inconclusive are left out. Some compounds were tested as several samples or in several runs, with calls that do not always agree. Active and inactive are the calls of the source. Unless noted, the call rests on the fitted dose curve; in most records, active means well fitted curve in the direction sought with a large enough effect in the repeat runs; inconclusive means weak or mixed curves; inactive means no such curve, though single readings can be large; an effect the other way counts as inactive or inconclusive.

Legend:
[1] = qHTS assay to test for compound auto fluorescence at 535 nm (green) in HEK293 cells (AID 720680)
[2] = qHTS assay to test for compound auto fluorescence at 460 nm (blue) in HEK293 cell free culture (AID 720681)
Procedure, shortened: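 Blue fluorescence (Ex 405/Em 460 nm, triamterene-equivalent) was read immediately after pin transfer of compound or DMSO into medium (DMEM, 10% FBS) without cells.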

[3] = qHTS assay to test for compound auto fluorescence at 535 nm (green) in HEK293 cell free culture (AID 720682)
Procedure, shortened: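 Green-channel intensity (Ex/Em 485/535 nm) was recorded from compound-treated wells containing only DMEM with 10% FBS. Fluorescein provided the equivalency standard.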

[4] = qHTS assay to test for compound auto fluorescence at 590 nm (red) in HEK293 cell free culture (AID 720683)
Procedure, shortened: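 Red-channel autofluorescence of compounds in culture medium (DMEM, 10% FBS), no cells, measured at 540/590 nm. Rose Bengal sodium is the reference fluorophore for equivalence.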

[5] = qHTS assay to test for compound auto fluorescence at 590 nm (red) in HepG2 cell free culture (AID 720684)
Procedure, shortened: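 Steps: dispense MEM/10% FBS medium, no cells; pin compound or DMSO vehicle; read red channel, Ex/Em 540/590 nm. Output given as Rose Bengal sodium equivalents.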

[6] = qHTS assay to test for compound auto fluorescence at 460 nm (blue) in HepG2 cell free culture (AID 720685)
Procedure, shortened: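 Compound (23 nL) or DMSO pinned into cell-free MEM with 10% FBS; blue fluorescence read at 405/460 nm excitation/emission, expressed as auto-fluorescence equivalency to triamterene.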

[7] = qHTS assay to test for compound auto fluorescence at 535 nm (green) in HepG2 cell free culture (AID 720686)
[8] = qHTS assay to test for compound auto fluorescence at 460 nm (blue) in HepG2 cells (AID 720687)
Procedure, shortened: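 Blue-channel autofluorescence (Ex/Em 405/460 nm, triamterene-equivalent) was measured after 1 hr compound exposure at 37 C, 5% CO2. Cells were HepG2, plated overnight at 37 C in MEM plus 10% FBS.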

[9] = biological target: Glucocorticoid receptor (Homo sapiens) (UniProt P04150); experiment: qHTS assay to identify small molecule agonists of the glucocorticoid receptor (GR) signaling pathway (AID 720691; active means well fitted activation curve with a large enough effect in the signal ratio in the repeat runs, not every such curve was filed as active; the % refers to the signal ratio)
Chain of Glucocorticoid receptor (Homo sapiens) (P04150 whole entry, looked up): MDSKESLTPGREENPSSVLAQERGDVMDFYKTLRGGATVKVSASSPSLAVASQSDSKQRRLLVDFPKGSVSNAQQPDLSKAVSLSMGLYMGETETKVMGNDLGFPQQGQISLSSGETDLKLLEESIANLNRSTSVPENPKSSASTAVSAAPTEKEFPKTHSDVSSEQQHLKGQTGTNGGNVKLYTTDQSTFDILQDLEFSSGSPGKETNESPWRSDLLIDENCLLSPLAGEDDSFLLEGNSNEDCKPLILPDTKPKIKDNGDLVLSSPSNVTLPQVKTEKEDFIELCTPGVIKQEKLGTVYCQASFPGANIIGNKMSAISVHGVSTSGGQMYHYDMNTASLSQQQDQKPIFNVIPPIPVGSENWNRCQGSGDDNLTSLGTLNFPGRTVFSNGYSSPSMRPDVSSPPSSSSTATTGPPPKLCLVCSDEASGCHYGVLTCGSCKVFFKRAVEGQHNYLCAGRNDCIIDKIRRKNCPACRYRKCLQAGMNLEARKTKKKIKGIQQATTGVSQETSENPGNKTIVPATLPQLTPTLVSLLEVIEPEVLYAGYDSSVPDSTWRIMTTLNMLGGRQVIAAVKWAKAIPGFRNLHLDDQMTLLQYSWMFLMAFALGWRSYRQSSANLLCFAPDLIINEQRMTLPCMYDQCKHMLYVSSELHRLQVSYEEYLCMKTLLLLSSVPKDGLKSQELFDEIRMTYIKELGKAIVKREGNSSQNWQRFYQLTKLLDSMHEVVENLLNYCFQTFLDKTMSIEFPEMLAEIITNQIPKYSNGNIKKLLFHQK
Procedure, shortened: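 Agonist mode in a HeLa line carrying a GRE-controlled beta-lactamase reporter. Compounds act for 18 h at 37 C before a 2 h room-temperature FRET substrate step and fluorescence reading.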

[10] = biological target: Glucocorticoid receptor (Homo sapiens) (UniProt P04150); experiment: qHTS assay to identify small molecule antagonists of the glucocorticoid receptor (GR) signaling pathway (AID 720692; active means well fitted inhibition curve with a large enough effect in the signal ratio in the repeat runs, not every such curve was filed as active; the % refers to the signal ratio; further: potency means the concentration at half of the fitted maximal effect)
Procedure, shortened: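 Cells plated, rested 4 h at 37 C/5% CO2; compounds in DMSO pin-transferred; dexamethasone added to 5 nM final; 18 h at 37 C; B/G FRET substrate added, 2 h room temperature; fluorescence measured.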

[11] = qHTS assay to identify small molecule antagonists of the glucocorticoid receptor (GR) signaling pathway - cell viability counter screen (AID 720693); further: nearly all actives have a fitted effect of over 55% in size
[12] = qHTS assay for identifying genotoxic compounds that show differential cytotoxicity against isogenic chicken DT40 cell lines with known DNA damage response pathways - wild type cell line (AID 743012); further: nearly all actives have a fitted effect of over 60% in size; further: potency means the concentration at half of the fitted maximal effect
Procedure, shortened: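 Cells (DT40 wild type, 300/well) are treated with DMSO-dissolved compounds after a ~0.5 h pre-incubation and kept 40 h at 37 C/5% CO2. Viability is then measured by CellTiter-Glo luminescence following 30 min at room temperature.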

[13] = qHTS assay for identifying genotoxic compounds that show differential cytotoxicity against isogenic chicken DT40 cell lines with known DNA damage response pathways - Rev3 mutant cell line (AID 743014); further: nearly all actives have a fitted effect of over 55% in size; further: potency means the concentration at half of the fitted maximal effect
[14] = qHTS assay for identifying genotoxic compounds that show differential cytotoxicity against isogenic chicken DT40 cell lines with known DNA damage response pathways - Rad54/Ku70 mutant cell line (AID 743015); further: nearly all actives have a fitted effect of over 60% in size; further: potency means the concentration at half of the fitted maximal effect
[15] = qHTS assay to identify small molecule antagonists of the androgen receptor (AR) signaling pathway - cell viability counter screen (AID 743033; further: nearly all actives have a fitted effect of over 45% in size; further: potency means the concentration at half of the fitted maximal effect)
[16] = qHTS assay to identify small molecule antagonists of the androgen receptor (AR) signaling pathway using the MDA cell line - cell viability counter screen (AID 743041; further: nearly all actives have a fitted effect of over 45% in size)
Procedure, shortened: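 Cells were plated at 3,000 per well and left 5 h. Compounds in DMSO were then pinned in, followed by R1881. After 16 h at 37C, CellTiter-Fluor fluorescence gave viability.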

[17] = biological target: Androgen receptor (Homo sapiens) (UniProt P10275); experiment: qHTS assay to identify small molecule antagonists of the androgen receptor (AR) signaling pathway (AID 743035; active means well fitted inhibition curve with a large enough effect in the signal ratio in the repeat runs, not every such curve was filed as active; the % refers to the signal ratio)
Chain of Androgen receptor (Homo sapiens) (P10275 whole entry, looked up): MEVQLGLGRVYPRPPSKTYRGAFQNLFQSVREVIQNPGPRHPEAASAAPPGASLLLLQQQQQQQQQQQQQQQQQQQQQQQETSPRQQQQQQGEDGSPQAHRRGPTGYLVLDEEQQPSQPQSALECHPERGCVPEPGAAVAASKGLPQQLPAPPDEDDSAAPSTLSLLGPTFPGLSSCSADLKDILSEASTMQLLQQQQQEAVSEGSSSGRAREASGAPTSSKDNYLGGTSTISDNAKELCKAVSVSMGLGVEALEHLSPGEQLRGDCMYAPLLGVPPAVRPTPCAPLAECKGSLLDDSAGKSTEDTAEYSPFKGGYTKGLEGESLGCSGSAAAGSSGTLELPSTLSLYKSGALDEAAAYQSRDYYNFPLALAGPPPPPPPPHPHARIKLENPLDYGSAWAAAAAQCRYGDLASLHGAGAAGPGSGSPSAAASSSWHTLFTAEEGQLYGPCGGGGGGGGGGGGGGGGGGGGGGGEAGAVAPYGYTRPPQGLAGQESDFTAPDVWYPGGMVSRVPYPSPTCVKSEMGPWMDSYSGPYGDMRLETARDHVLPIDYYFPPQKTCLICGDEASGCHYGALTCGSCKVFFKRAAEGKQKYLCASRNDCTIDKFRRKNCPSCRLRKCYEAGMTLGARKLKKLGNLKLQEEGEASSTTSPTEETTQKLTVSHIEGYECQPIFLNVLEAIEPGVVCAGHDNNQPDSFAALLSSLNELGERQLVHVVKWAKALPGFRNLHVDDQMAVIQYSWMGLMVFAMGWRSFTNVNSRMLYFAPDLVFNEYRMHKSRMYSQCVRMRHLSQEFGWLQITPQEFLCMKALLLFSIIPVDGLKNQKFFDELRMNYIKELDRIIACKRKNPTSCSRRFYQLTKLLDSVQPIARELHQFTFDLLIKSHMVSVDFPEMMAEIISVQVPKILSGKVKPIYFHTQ
Procedure, shortened: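 Antagonism is scored as loss of R1881-driven beta-lactamase reporter expression in HEK293 cells carrying the reporter under a UAS element, after 16 h co-treatment at 37C and a 2 h room-temperature FRET substrate read.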

[18] = biological target: Androgen receptor (Homo sapiens) (UniProt P10275); experiment: qHTS assay to identify small molecule agonists of the androgen receptor (AR) signaling pathway (AID 743036; active means well fitted activation curve with a large enough effect in the signal ratio in the repeat runs, with a control signal flat, not every such curve was filed as active; the % refers to the signal ratio)
Procedure, shortened: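 Cell-based FRET reporter assay: HEK293 line with a UAS-beta-lactamase construct, compounds added in DMSO, 16 h exposure at 37C, then 2 h substrate step at room temperature and fluorescence intensity read.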

[19] = biological target: Androgen receptor (Homo sapiens) (UniProt P10275); experiment: qHTS assay to identify small molecule agonists of the androgen receptor (AR) signaling pathway using the MDA cell line (AID 743040; further: nearly all actives have a fitted effect of over 20% in size)
Procedure, shortened: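 Cells plated, 5 h at 37C/0% CO2; compound or DMSO pinned; 16 h at 37C; ONE-Glo added; luminescence measured after 30 min at room temperature. Reporter line: MDA-kb2 with MMTV-luciferase responsive to AR and GR.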

[20] = biological target: Androgen receptor (Homo sapiens) (UniProt P10275); experiment: qHTS assay to identify small molecule antagonists of the androgen receptor (AR) signaling pathway using the MDA cell line (AID 743042; further: nearly all actives have a fitted effect of over 55% in size; further: potency means the concentration at half of the fitted maximal effect)
Procedure, shortened: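 Antagonist mode: compounds plus R1881 agonist added to MDA-kb2 AR-luc cells, incubated 16 h at 37C. Luciferase reporter luminescence quantified, with multiplexed CellTiter-Fluor readout for cell viability.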

Measured: Potency

c1cc(-c2ccncc2)ccn1
not listed: [17] | [18] | [19] | [20]
inactive: all other assays above

O=CCc1ccccc1
not listed: [13] | [14] | [17] | [18] | [19] | [20]
inactive: all other assays above

OC[C@H]1O[C@@H]2O[C@H]3[C@H](O)[C@@H](O)[C@@H](O[C@H]4[C@H](O)[C@@H](O)[C@@H](O[C@H]5[C@H](O)[C@@H](O)[C@@H](O[C@H]6[C@H](O)[C@@H](O)[C@@H](O[C@H]7[C@H](O)[C@@H](O)[C@@H](O[C@H]8[C@H](O)[C@@H](O)[C@@H](O[C@H]1[C@H](O)[C@H]2O)O[C@@H]8CO)O[C@@H]7CO)O[C@@H]6CO)O[C@@H]5CO)O[C@@H]4CO)O[C@@H]3CO
not listed: [14] | [17] | [18] | [19] | [20]
inactive: all other assays above

CCCc1c(OCCCCc2nn[nH]n2)ccc(C(C)=O)c1O
active: [10] 23.9 µM | [12] 29.8 µM | [14] 21.1 µM and 54.5 µM
29.8 µM (active) and inactive: [13]
not listed: [17] | [18] | [19] | [20]
inactive: all other assays above

CC(CCC(=O)O)(c1ccc(O)cc1)c1ccc(O)cc1
not listed: [13] | [17] | [18] | [19] | [20]
inactive: all other assays above

CC(C)OC(=O)C(C)(C)Oc1ccc(C(=O)c2ccc(Cl)cc2)cc1
inactive and 48.6 µM (active): [20]
inactive and 43.6 µM (active): [15]
active: [12] 29.8 µM and 12.2 µM | [14] 15.4 µM
not listed: [13] | [16]
inactive: all other assays above

S=C(NC1CCCCC1)NC1CCCCC1
active: [15] 19.1 µM
not listed: [13] | [14] | [17] | [18] | [19] | [20]
inactive: all other assays above
